Some test systems named below: HCT-15 colon; HT29 colon; SNB-75 CNS; SNB-19 CNS; U251 CNS; PC-3 prostate; SK-MEL-5 melanoma; UACC-62 melanoma; LOX IMVI melanoma; SK-MEL-28 melanoma.
Holding throughout (assay): NCI-60 one-dose screen, 48 h (100 = growth as untreated, 0 = no growth, -100 = all killed)
Holding throughout (conditions): 10 µM unless noted

The panel holds about 83,000 compounds, 20% with a hit somewhere; the sample as a whole holds those more often.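 In brief: 96-well plates, 48 h treatment, single concentration, percent growth endpoint.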 A number with no mark means an inactive call. Calls of active or inactive are those of the source. How the source made its calls: active means growth percent below 10; inactive means the rest.

For the molecule `C=C1C(=O)O[C@H]2[C@H]1CC/C(COC(=O)NCC(=O)Nc1ccc(OC)c(C(N)=O)c1O)=C\CC[C@@]1(C)O[C@@H]21`, the growth in the assay with HCT-15 colon is 91.2%; in the assay on HT29 colon it was 18.8%; in the assay with SNB-75 CNS, 76.9%; in the assay on SNB-19 CNS, 73.9%; with U251 CNS, 62.6%; in the assay with PC-3 prostate it was 85.7%. The growth in the assay on SK-MEL-5 melanoma is 76.4%; with UACC-62 melanoma it was 42.8%; with LOX IMVI melanoma, 55.8%; with SK-MEL-28 melanoma, 47.9%.

Regarding `CC[C@H](Nc1ncnc2nc[nH]c12)c1nc2cccc(CC(=O)c3ccc(C(=O)NO)cc3)c2c(=O)n1-c1ccccc1`, the growth with HCT-15 colon was 102%; in the assay on HT29 colon, 82%; with SNB-75 CNS, 56.3%; in the assay with SNB-19 CNS, 93.2%; with U251 CNS it was 89.3%; with PC-3 prostate, 73.6%. The growth in the assay with SK-MEL-5 melanoma is 96.6%; in the assay on UACC-62 melanoma, 79.9%; with LOX IMVI melanoma it was 91.7%; in the assay on SK-MEL-28 melanoma, 90.2%.

Consider `Cc1ccc(C(=O)O)o1`, for which the growth in the assay on HCT-15 colon was 112%; in the assay on HT29 colon, 92.4%; in the assay with SNB-75 CNS it was 90.7%; with SNB-19 CNS, 112%; in the assay with U251 CNS it was 98.3%; in the assay with PC-3 prostate, 90.2%. The growth is 102% with SK-MEL-5 melanoma, 107% with UACC-62 melanoma, 100% in the assay on LOX IMVI melanoma and 108% with SK-MEL-28 melanoma.

For `O=C1C(=O)c2c(nc3ccc(C(F)(F)F)cn23)-c2ccccc21`, the growth in the assay with HCT-15 colon was -67.4% (active); in the assay with HT29 colon it was -9.93% (active); in the assay on SNB-75 CNS, -97% (active); in the assay with SNB-19 CNS, -84.4% (active); in the assay with U251 CNS, -96% (active); in the assay on PC-3 prostate it was -85% (active). The growth is -99.2% (active) in the assay with SK-MEL-5 melanoma, -82.4% (active) in the assay on UACC-62 melanoma, -65.4% (active) in the assay on LOX IMVI melanoma and -84.3% (active) in the assay with SK-MEL-28 melanoma.

In the case of `CC(=O)c1c(OCC#N)ccc2c(C)cc(=O)oc12`, the growth in the assay with HCT-15 colon is 102%; in the assay on HT29 colon it was 117%; in the assay on SNB-75 CNS, 103%; with SNB-19 CNS it was 97.2%; with U251 CNS it was 94.9%; in the assay on PC-3 prostate, 87.2%. Besides, the growth in the assay with SK-MEL-5 melanoma was 104%; in the assay on UACC-62 melanoma, 96.5%; in the assay with LOX IMVI melanoma, 100%; in the assay with SK-MEL-28 melanoma, 93%.

Turning to `N#Cc1ccc(N2Cc3cc(Cl)ccc3OC3=C2C(=O)N(Cc2ccccc2)C3=O)cc1`, the growth is -44.9% (active) in the assay with HCT-15 colon; -47.3% (active) with HT29 colon; 29.9% in the assay with SNB-75 CNS; 69.1% in the assay with SNB-19 CNS; -31.7% (active) in the assay with U251 CNS; 21.9% in the assay with PC-3 prostate. In addition, the growth was -31.5% (active) in the assay with SK-MEL-5 melanoma, -35.5% (active) in the assay on UACC-62 melanoma, -91.6% (active) with LOX IMVI melanoma and -44.4% (active) in the assay on SK-MEL-28 melanoma.

In the case of `CCOC(=O)c1c(C)nc2c(c1N)/C(=C/c1ccccn1)C(=O)N2Cc1ccccc1`, the growth is -58.9% (active) with HCT-15 colon; -18.6% (active) with HT29 colon; 68.6% in the assay with SNB-75 CNS; 0.719% (active) in the assay with SNB-19 CNS; -87.4% (active) with U251 CNS; 2.04% (active) in the assay with PC-3 prostate. The growth with SK-MEL-5 melanoma is 41.2%; in the assay on UACC-62 melanoma, 4.68% (active); in the assay with LOX IMVI melanoma, -88.4% (active); in the assay with SK-MEL-28 melanoma, -2.42% (active).

As for `Cc1cc2ccccc2c[n+]1CC(=O)c1ccc(-c2ccccc2)cc1`, the growth is 84% in the assay with HCT-15 colon; 24.8% in the assay on HT29 colon; 61.4% with SNB-75 CNS; 58.8% in the assay with SNB-19 CNS; 42.7% in the assay with U251 CNS; 29.7% in the assay with PC-3 prostate. Also, the growth in the assay with SK-MEL-5 melanoma is 21.6%; in the assay with UACC-62 melanoma, 71.2%; with LOX IMVI melanoma, 54%; with SK-MEL-28 melanoma, 84%.

As for `COC(=O)CCc1cc(O)c2c(c1)[C@@H](C(=O)OC)[C@H](c1ccc(O)c(O)c1)O2`, the growth was 50.3% in the assay with HCT-15 colon; 95% in the assay on HT29 colon; 71.2% in the assay on SNB-75 CNS; 74.9% in the assay with SNB-19 CNS; 71% in the assay with U251 CNS; 85.5% with PC-3 prostate. Further, the growth is 76.4% in the assay on SK-MEL-5 melanoma, 66% in the assay with UACC-62 melanoma, 63.4% in the assay with LOX IMVI melanoma and 73.8% in the assay on SK-MEL-28 melanoma.

As to `Nc1ccc(C2=NN(C(=O)c3cc(-c4ccc(Cl)cc4)nc4ccccc34)C(c3ccc(Cl)cc3)C2)cc1` (stereo not given), the growth in the assay on HCT-15 colon is 26.3%; in the assay with HT29 colon it was 11.5%; in the assay on SNB-75 CNS, 67.5%; in the assay with SNB-19 CNS it was 30.5%; with U251 CNS, 31.5%; with PC-3 prostate, 23.3%. The growth with SK-MEL-5 melanoma was 28.3%; in the assay with UACC-62 melanoma it was 38%; in the assay on LOX IMVI melanoma, 48.3%; in the assay on SK-MEL-28 melanoma, 65%.

For `Cc1nn(-c2ccc(-c3ccc(OC(F)(F)F)cc3)cc2)c2nc(-c3ccccc3)nc(N)c12`, the growth was 95.6% in the assay on HCT-15 colon; 90.2% in the assay on HT29 colon; 95% with SNB-75 CNS; 90.7% in the assay on SNB-19 CNS; 85.5% in the assay with U251 CNS; 93.2% in the assay with PC-3 prostate. Moreover, the growth is 100% in the assay with SK-MEL-5 melanoma, 99.9% with UACC-62 melanoma, 93.8% in the assay with LOX IMVI melanoma and 115% in the assay on SK-MEL-28 melanoma.

For `O=C1CCc2ccccc2N1`, the growth in the assay with HCT-15 colon is 103%; in the assay on HT29 colon, 102%; with SNB-75 CNS, 78.1%; in the assay on SNB-19 CNS, 96.2%; in the assay on U251 CNS, 102%; in the assay on PC-3 prostate, 102%. The growth in the assay on SK-MEL-5 melanoma was 98.9%; with UACC-62 melanoma, 97.6%; with LOX IMVI melanoma, 94.4%; in the assay with SK-MEL-28 melanoma it was 104%.

Regarding `c1ccc(-c2n(Cc3ccc4ccccc4n3)cc[n+]2Cc2ccc3ccccc3c2)cc1`, the growth in the assay on HCT-15 colon is 70.5%; in the assay on HT29 colon, -9.68% (active); with SNB-75 CNS it was 3.74% (active); with SNB-19 CNS, 9.86% (active); in the assay on U251 CNS, 8.14% (active); in the assay with PC-3 prostate, 1.28% (active). For the same molecule, the growth was -95.2% (active) with SK-MEL-5 melanoma, -46.2% (active) in the assay with UACC-62 melanoma, -25.9% (active) in the assay with LOX IMVI melanoma and 0.22% (active) in the assay on SK-MEL-28 melanoma.

As to `Nc1c(C(=O)Nc2ccccn2)sc2nc3c(cc12)CCCCC3`, the growth in the assay with HCT-15 colon is 24%; with HT29 colon it was 7.16% (active); with SNB-75 CNS, 12.3%; with SNB-19 CNS, 33.4%; in the assay on U251 CNS, 23.2%; in the assay with PC-3 prostate it was 31.4%. Moreover, the growth was 22.2% with SK-MEL-5 melanoma, 40.8% in the assay with UACC-62 melanoma, 48.6% with LOX IMVI melanoma and 73.7% in the assay with SK-MEL-28 melanoma.

As to `O=CN1N=C(c2ccc3c(c2)OCO3)CC1c1cccc(Nc2ccnc3cc(C(F)(F)F)ccc23)c1` (stereo not given), the growth was 70.9% in the assay on HCT-15 colon; 73.4% in the assay on HT29 colon; 89% in the assay with SNB-75 CNS; 89.8% in the assay on SNB-19 CNS; 88.7% in the assay on U251 CNS; 56.8% in the assay on PC-3 prostate. For the same molecule, the growth in the assay with SK-MEL-5 melanoma was 50.7%; in the assay with UACC-62 melanoma, 55.2%; with LOX IMVI melanoma, 76%; in the assay on SK-MEL-28 melanoma it was 100%.

`Cc1c(Cl)cccc1NC(=O)c1sc2nc3c(cc2c1N)CCCCC3`: the growth in the assay with HCT-15 colon was 30.1%; with HT29 colon, 9.15% (active); with SNB-75 CNS, 9.95% (active); with SNB-19 CNS, 34.2%; in the assay with U251 CNS, 24.2%; with PC-3 prostate, 37.9%. Besides, the growth in the assay with SK-MEL-5 melanoma is 45.8%; in the assay with UACC-62 melanoma, 39.6%; in the assay with LOX IMVI melanoma it was 41.8%; in the assay on SK-MEL-28 melanoma, 72.6%.

Regarding `C=C(C)[C@@H]1CC[C@]2(C(=O)N=C=S)CC[C@]3(C)[C@H](CC[C@@H]4[C@@]5(C)CCC(=O)C(C)(C)[C@@H]5CC[C@]43C)[C@@H]12`, the growth in the assay with HCT-15 colon was 20.3%; with HT29 colon, 15.5%; with SNB-75 CNS, 43.6%; in the assay with SNB-19 CNS, 28.1%; in the assay on U251 CNS, 23.9%; in the assay on PC-3 prostate, 20.8%. Besides, the growth was 77.7% in the assay on SK-MEL-5 melanoma, 44.5% in the assay on UACC-62 melanoma, 41.4% in the assay on LOX IMVI melanoma and 66% in the assay on SK-MEL-28 melanoma.

`S=C(Nc1ccccc1)c1ccccn1`: the growth in the assay on HCT-15 colon is 96.8%; in the assay on HT29 colon, 86.4%; in the assay with SNB-75 CNS it was 97.3%; in the assay on SNB-19 CNS, 97.5%; in the assay on U251 CNS, 95.2%; with PC-3 prostate, 92.2%. For the same molecule, the growth in the assay on SK-MEL-5 melanoma is 102%; in the assay with UACC-62 melanoma, 90.3%; with LOX IMVI melanoma, 85.9%; with SK-MEL-28 melanoma, 104%.

As for `O=C(/C(=C/c1ccc([N+](=O)[O-])cc1)SCc1ccc(F)cc1)c1ccc(Cl)cc1`, the growth in the assay with HCT-15 colon was 5.41% (active); in the assay with HT29 colon, 8.59% (active); in the assay on SNB-75 CNS, 83.3%; with SNB-19 CNS, 47.4%; with U251 CNS, 0.994% (active); with PC-3 prostate, 47.4%. Besides, the growth in the assay with SK-MEL-5 melanoma is 54.2%; in the assay with UACC-62 melanoma, 37.5%; in the assay with LOX IMVI melanoma, 3.68% (active); in the assay with SK-MEL-28 melanoma, 93.1%.

Source of the values: PubChem BioAssay (NCI).
